Experimental data from PubChem BioAssay.
Activity calls are given as the source filed them. Unless noted, no stated cut-off is given here; in the data, active means inhibition above about 42%; inactive means the rest.

System: not listed separately
Experiment: StAR promoter reporter inhibitors, counter-screen for LRH-1 inverse agonist project, cell-based, luminescence, high throughput (AID 651611; in the data active means inhibition above about 28%)
Conditions: StAR promoter luciferase reporter counterscreen, at 3.6 µM, active compounds read high

**Q.** Which inhibition does the source give for O=C(CCl)N1CCN(S(=O)(=O)Cc2ccccc2)CC1 here?
**A.** 25.3% (inactive)

**Q.** With CC(C)(C)C(=O)/C(=C/c1cccc([N+](=O)[O-])c1)n1cncn1 as the compound, how does the inhibition read?
**A.** 87.2% (active)

**Q.** For C#CCN(C[C@@H]1[C@@H](OC(=O)Nc2cccs2)[C@@H](OC(=O)Nc2cccs2)Cn2c(=O)ccc(=O)n21)S(=O)(=O)c1ccc(C)cc1, which inhibition is on record?
**A.** 32% (active)

**Q.** Which inhibition does the source give for O=C(Nc1ccc(Br)cn1)C1CCN(S(=O)(=O)c2cccs2)CC1 here?
**A.** 13.5% (inactive)

**Q.** For CCc1cc(-c2nnn(CCC3COCCO3)c2CC)ccc1-c1cn(Cc2ccc3ccccc3c2)nn1 (centres undefined), which inhibition is on record?
**A.** 0.97% (inactive)

**Q.** Which inhibition does the source give for O=C(N/N=C/c1ccc([N+](=O)[O-])s1)c1cccnc1 here?
**A.** 13.9% (inactive)

**Q.** For COc1ccc(OC)c(N(CCN2C(=O)c3ccccc3C2=O)C(=O)CCl)c1, which inhibition is on record?
**A.** 10.9% (inactive)

**Q.** With N#Cc1cccc(C=C(C(=O)c2ccccc2)c2ccccc2)c1 as the compound, how does the inhibition read?
**A.** 18.6% (inactive)

**Q.** With CC(C)(C)C(=O)/C(=C\c1cccc([N+](=O)[O-])c1)n1cncn1 as the compound, how does the inhibition read?
**A.** 84.9% (active)

**Q.** With COc1ccc(/C=C/C(=O)O)cc1O as the compound, how does the inhibition read?
**A.** 1.72% (inactive)

**Q.** With Cc1ccc(C(=O)Sc2cccccc2=O)cc1 as the compound, how does the inhibition read?
**A.** 98.1% (active)

**Q.** With COc1ccc(NC(=O)/C(Cl)=C(/Cl)S(=O)Cc2ccccc2)cn1 (centres undefined) as the compound, how does the inhibition read?
**A.** 56.1% (active)

Molecular target: Nuclear receptor subfamily 5 group A member 2 (Homo sapiens) (UniProt O00482)
Sequence (O00482 whole entry, looked up): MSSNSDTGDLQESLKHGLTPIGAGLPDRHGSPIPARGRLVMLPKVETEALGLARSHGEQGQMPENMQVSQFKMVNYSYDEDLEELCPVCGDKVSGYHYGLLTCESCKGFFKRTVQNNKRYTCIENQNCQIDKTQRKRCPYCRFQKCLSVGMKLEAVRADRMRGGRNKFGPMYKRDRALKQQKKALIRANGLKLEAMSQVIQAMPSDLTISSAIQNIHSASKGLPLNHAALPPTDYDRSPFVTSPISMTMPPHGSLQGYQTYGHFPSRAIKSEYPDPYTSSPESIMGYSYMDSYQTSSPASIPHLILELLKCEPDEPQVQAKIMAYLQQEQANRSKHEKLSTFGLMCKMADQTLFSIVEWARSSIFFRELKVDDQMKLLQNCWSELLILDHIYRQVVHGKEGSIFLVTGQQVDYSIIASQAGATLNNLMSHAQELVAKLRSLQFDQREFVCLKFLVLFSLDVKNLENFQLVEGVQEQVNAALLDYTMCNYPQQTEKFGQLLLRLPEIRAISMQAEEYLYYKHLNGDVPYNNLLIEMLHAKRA
Experiment: NR5A2 activity suppression in reporter cells – cell-based, luminescence, confirmation (AID 651613);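 further: HEK293T cells co-transfected with LRH-1 and StAR promoter luciferase reporter; 0% = vehicle wells and 100% = parental cells lacking receptor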
Conditions: cell-based LRH-1 luciferase reporter, inverse agonism; at 3.6 µM; active compounds read high

**Q.** With O=C(CCl)N1CCN(S(=O)(=O)Cc2ccccc2)CC1 as the compound, how does the inhibition read?
**A.** 52.9% (active)

**Q.** Which inhibition does the source give for COC(=O)c1ccc(OCC2c3cc(OC)c(OC)cc3CCN2C(=O)c2ccco2)cc1 (centres undefined) here?
**A.** 52.8% (active)

**Q.** Which inhibition does the source give for CN(C)c1ccc2nc3ccc(=[N+](C)C)cc-3sc2c1 here?
**A.** 59.9% (active)

**Q.** Which inhibition does the source give for C#CCN(C[C@@H]1[C@@H](OC(=O)Nc2cccs2)[C@@H](OC(=O)Nc2cccs2)Cn2c(=O)ccc(=O)n21)S(=O)(=O)c1ccc(C)cc1 here?
**A.** 54.4% (active)

**Q.** Which inhibition does the source give for O=C(Nc1ccc(Br)cn1)C1CCN(S(=O)(=O)c2cccs2)CC1 here?
**A.** 48.4% (active)

**Q.** For CCc1cc(-c2nnn(CCC3COCCO3)c2CC)ccc1-c1cn(Cc2ccc3ccccc3c2)nn1 (centres undefined), which inhibition is on record?
**A.** 34.7% (inactive)

**Q.** For O=C(N/N=C/c1ccc([N+](=O)[O-])o1)c1ccc(O)cc1, which inhibition is on record?
**A.** 78.3% (active)

**Q.** Which inhibition does the source give for CN(C)C(=O)c1cccc(COc2ccc(N3C(N)=NC(N)=NC3(C)C)cc2Cl)c1 here?
**A.** 42.1% (active)

**Q.** With COc1ccc(OC)c(N(CCN2C(=O)c3ccccc3C2=O)C(=O)CCl)c1 as the compound, how does the inhibition read?
**A.** 30.5% (inactive)

**Q.** Which inhibition does the source give for CC(=O)Nc1ccc(NC(=O)CSc2nnc(-c3ccco3)n2Cc2ccco2)cc1 here?
**A.** 58.2% (active)

**Q.** With N#Cc1cccc(C=C(C(=O)c2ccccc2)c2ccccc2)c1 as the compound, how does the inhibition read?
**A.** 28.9% (inactive)

**Q.** With CNC(=O)c1cc(Oc2ccc(NC(=O)Nc3ccc(Cl)c(C(F)(F)F)c3)cc2)ccn1 as the compound, how does the inhibition read?
**A.** 63.7% (active)

**Q.** With COc1ccc(-c2nc3c([nH]2)c(=O)n(C)c(=O)n3C)c(OC)c1 as the compound, how does the inhibition read?
**A.** 24.5% (inactive)

**Q.** For CC(N)C(=O)NC(CO)C(O)C(N)C=O (centres undefined), which inhibition is on record?
**A.** 56.3% (active)

**Q.** For Cn1cc(C(=O)c2ccc(Cl)cc2)cc1-c1nc2ccccc2n1C, which inhibition is on record?
**A.** 51.9% (active)

**Q.** With Cc1ccc(C(=O)Sc2cccccc2=O)cc1 as the compound, how does the inhibition read?
**A.** 107% (active)

**Q.** Which inhibition does the source give for COc1ccc(NC(=O)/C(Cl)=C(/Cl)S(=O)Cc2ccccc2)cn1 (centres undefined) here?
**A.** 87.8% (active)
